PubChem BioAssay (NCI)
Where “and” joins values, the source holds several entries; their conditions need not be identical. Identical values can stand only once. About 79,000 compounds went through this panel and 15% of them were active in at least one assay; those are over-represented in the sample as a whole. Calls of active or inactive are those of the source. Rule as the data show it: active = growth inhibition above about 70%; inactive = the rest.

Experiments:
[1] = NCI Yeast Anticancer Drug Screen. Data for the rad50 strain (AID 155);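 also: 0% = growth of vehicle-only cultures of the same strain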; conditions: S. cerevisiae rad50 strain growth inhibition; at 50.0 µM; hits give high values
Method in brief: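 Cells are treated with compound, grown, and their growth is then scored against vehicle-only cultures of the same repair-deficient yeast strain.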

[2] = NCI Yeast Anticancer Drug Screen. Data for the mec2-1 strain (AID 157); conditions: S. cerevisiae mec2-1 strain, at 50.0 µM, hits give high values
Method in brief: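 Growth inhibition is read against vehicle-treated controls after compound exposure of the mec2-1 yeast strain, which is defective in DNA damage repair or cell cycle control.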

[3] = NCI Yeast Anticancer Drug Screen. Data for the sgs1 mgt1 strain (AID 161);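 also: 0% = growth of cultures given vehicle only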; conditions: S. cerevisiae sgs1 mgt1 strain, at 50.0 µM, hits give high values
Method in brief: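 This yeast growth screen uses a strain with defined DNA-repair lesions; compound-treated growth is compared with vehicle-treated growth.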

[4] = NCI Yeast Anticancer Drug Screen. Data for the cln2 rad14 strain (AID 165);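 also: 0% = growth equal to vehicle treated cultures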; conditions: S. cerevisiae cln2 rad14 strain, at 50.0 µM, hits give high values
Method in brief: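 Growth inhibition, relative to vehicle-treated controls, is the read-out. The test organism is a yeast strain with defined genetic alterations, cln2 rad14.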

[5] = NCI Yeast Anticancer Drug Screen. Data for the bub3 strain (AID 167); conditions: S. cerevisiae bub3 mutant strain, at 50.0 µM, hits give high values
Method in brief: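 Part of a panel of yeast mutants defective in DNA damage repair or cell cycle regulation. Each strain is grown with compound, and inhibition is calculated relative to solvent-treated cultures.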

[6] = NCI Yeast Anticancer Drug Screen. Data for the mlh1 rad18 strain (AID 175); conditions: S. cerevisiae mlh1 rad18 strain growth inhibition; at 50.0 µM; hits give high values
Method in brief: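 Cells of a genetically altered yeast strain, deficient in DNA damage repair, were treated with compound. Their growth was then compared with that of vehicle-treated cultures to give inhibition.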

Measured: growth inhibition

O=[N+]([O-])c1ncccc1NCCN1CCCC1
inactive: [1] -2.2% | [2] -0.5% | [3] -15.8% | [4] -29.3% | [5] 7.05% | [6] 4.7%

CCOC(=O)C(Cc1ccc(N(CCCl)CCCl)cc1)NC(=O)C(N)CO (configuration not stated)
inactive: [1] -4.05% | [2] 17.6% | [3] 4.75% | [4] -1.3% | [5] 12.3% | [6] 7.5%

Cc1cc(-n2c(C)nc3ccccc3c2=O)on1
inactive: [1] -35.1% | [2] -15.7% | [3] -4.15% | [4] -47.5% | [5] 8.9% | [6] 3.75%

CC1(C)C2=CC[C@H]3[C@@H]4CC[C@H](O)[C@@]4(C)CC[C@@H]3[C@@]2(C)CC[C@@H]1O
inactive: [1] -2.6% | [2] -16.4% | [3] -4.75% | [4] -19.4% | [5] 5.35% | [6] -3.15%

O=c1c2ccccc2sc2c1c(N(CCCl)CCCl)cc1ccccc12
inactive: [1] 39.2% | [2] 5.5% | [3] 20.1% | [4] 17.5% | [5] -5.85% | [6] 18.8%

CC(=O)CC(C)=O.CC(=O)CC(C)=O.CC(=O)CC(C)=O.[Mn]
inactive: [1] 11.2% and 10.1% | [2] -1.45% and -5% | [3] 8% and 1.6% | [4] 10.8% and -53% | [5] -3.1% and 3.2% | [6] 8.05% and 18.4%

NC(CSC(c1ccccc1)c1ccccc1)C(=O)O (configuration not stated)
inactive: [1] 6.3% | [2] 0% | [3] 3.35% | [4] 5% | [5] 13.4% | [6] 3.5%
